Source: PubChem BioAssay AID1259415 (National Center for Advancing Translational Sciences (NCATS), 2018)
Screen size: about 410,000 compounds; about 18,000 (4.4%) were called active. Roughly 7% stayed inconclusive and do not appear here. Cut-off read from the data, not from the text of the source: active = activity change below about -60%; inconclusive = no clear call, values can overlap the other calls; inactive = above about -39%. Many of the other results were omitted from the sample, so actives are more common in it than they were.

Assay: qHTS Assay for inhibitors of the human cytomegalovirus (HCMV)
Details: HFF cells, HCMV-luciferase reporter, 72 h; at 57.5 µM; active compounds read low
Outline: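 Two compound doses tested in HFFs infected with HCMV-luciferase, MOI 1 PFU/cell, 72 h at 37C. Lysate luminescence read with OneGlo; data normalized against buffer-only and 10uM Salinomycin inhibitor controls.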
% is set by controls: 0 for no effect and ±100 for the full control effect.

Structure (SMILES)	activity change, negative = inhibition
O=C(Nc1ccccc1C(=O)N1CCOCC1)c1ccc(CSc2ccccc2)cc1	-24.2% (inactive)
Cc1cc(NC(=O)CSc2ncc(C(=O)Nc3ccc(Cl)cc3)c(=O)n2C)no1	7.76% (inactive)
CC(=O)c1ccccc1NC(=O)COC(=O)C1COc2ccccc2O1 (configuration not stated)	-15% (inactive)
C[C@@H]1CC2=C(C(=O)OC(C)(C)O2)[C@@H](C2CC2)O1	7.2% (inactive)
O=C(Nc1ccc(OCC(=O)N2CCOCC2)cc1)c1cc(F)c(F)cc1Cl	4.25% (inactive)
COCCN(C(=O)CCC(=O)Nc1nccs1)C(C(=O)NC(C)(C)C)c1ccc(Cl)cc1 (configuration not stated)	-6.27% (inactive)
COC(=O)c1cc(S(=O)(=O)N2CCN(c3cc(C)ccc3C)CC2)c[nH]1	9.83% (inactive)
COc1ccc(-n2nc3c(c2NC(=O)c2ccc(N4C(=O)CCC4=O)cc2)CSC3)cc1	0% (inactive)
O=C(O)c1c(CNCc2cccc(F)c2)c2ccccc2n1Cc1ccccc1	8.63% (inactive)
CCc1cc2c(cc(C(=O)OC)n2Cc2nc(-c3ccc(C)cc3)oc2C)s1	4.7% (inactive)
Cc1nc(S(=O)(=O)c2ccc(Br)cc2)nc2c1CCC2	6.93% (inactive)
CCc1ccc(Sc2cc(C(=O)NCCCOC(C)C)c3ccccc3n2)cc1	-34.7% (inactive)
CCc1nn(CC(=O)N2CCN(c3cccc(C(F)(F)F)c3)CC2)c(=O)c2cc3occc3n12	-6.95% (inactive)
CC(C)NC(=O)COCc1cc(-c2ccc3c(c2)OCO3)on1	-102% (active)
Cc1cc(C)c(S(=O)(=O)NN=C2c3ccccc3[C@H]3Cc4csc[n+]4[C@@H]23)c(C)c1	-27.2% (inactive)
O=C(CCOc1ccccc1)N(Cc1cccnc1)c1nc2ccc(Cl)cc2s1	-5.41% (inactive)
Cn1c(C(=O)NCCCN2CCN(c3cccc(Cl)c3)CC2)cc2c(=O)n(C)c3ccccc3c21	-68.6% (active)
CCCCC(=O)NNC(=S)NC(=O)C(c1ccccc1)c1ccccc1	-31.6% (inactive)
CCN(CC(=O)Nc1c(F)cccc1F)C(=O)c1ccc(S(=O)(=O)N2CCCCC2)cc1	-16.4% (inactive)

Structure (SMILES)	activity change, negative = inhibition
Cc1ccc(OCC(=O)Nc2ccc(OCc3cc(=O)n4c(C)csc4n3)cc2)cc1C	18.3% (inactive)
O=S(=O)(Nc1ccc2nc(-c3ccco3)[nH]c2c1)c1ccccc1	16.8% (inactive)
CC(C)c1ccc(C2CC(=O)N3CN(C4CCCCC4)CSC3=C2C#N)cc1 (configuration not stated)	-5.74% (inactive)
O=C(Nc1cc(C(F)(F)F)ccc1Cl)c1ccc2c(c1)CCN2S(=O)(=O)c1ccccc1	-29.1% (inactive)
COC(=O)c1cccc(Cn2nnc3sc4c(c3c2=O)CCC(C(C)(C)C)C4)c1 (configuration not stated)	27.6% (inactive)
Cc1ccc(O)c(NC(=S)NC(=O)COc2ccc(Br)cc2)c1	-97.8% (active)
COc1ccc(/C=C/C(=O)c2ccc(NS(=O)(=O)c3ccc(C)cc3)cc2)cc1O	-96.5% (active)
O=C(Cn1cc(-c2nnnn2-c2ccc(Cl)cc2)c(=O)c2ccccc21)c1ccccc1	-9.79% (inactive)
COC(=O)c1cc(=O)n(-c2c(Cl)cc(C(F)(F)F)cc2Cl)[nH]1	31.8% (inactive)
O=C(Nc1ccc(Br)cc1)c1cc2nc(-c3ccccc3)cc(-c3ccccc3)n2n1	22.2% (inactive)
Cc1cccc(NC(=O)Cn2c(=O)n(CCC(C)C)c(=O)c3cccnc32)c1	28.9% (inactive)
CCOC(=O)c1cc2c(=O)n3ccccc3nc2n(CCCOC)c1=NC(=O)C(C)(C)Oc1ccc(Cl)cc1	6.81% (inactive)
C[C@@H]1C[C@@H]2O[C@H]2/C=C\C=C\C(=O)Cc2c(Cl)c(O)cc(O)c2C(=O)O1	-76.2% (active)
O=C(Nc1cccc(Cl)c1N1CCOCC1)c1cccnc1	-21.6% (inactive)
COc1ccc(CCCNC(=O)C2Cc3c(-c4cccc(C(N)=O)c4)ccnc3O2)cc1 (configuration not stated)	-20.5% (inactive)
Cc1cc2nc(NC(=O)c3ccc(S(=O)(=O)N4CCOCC4)cc3)sc2cc1C	3.59% (inactive)
CCNS(=O)(=O)c1ccc(CCC(=O)N2CCN(c3cc(Cl)ccc3C)CC2)cc1	-68.5% (active)
Cc1ccccc1OCc1ccc(-c2nc(C#N)c(N3CCCCC3)o2)o1	-23.6% (inactive)
CC(C)(C(=O)Nc1ccccc1)n1cc(NC(=O)c2cc(F)cc(F)c2)cn1	9.36% (inactive)

Structure (SMILES)	activity change, negative = inhibition
O=C(CSc1ncc(-c2ccccc2)[nH]1)Nc1ccc(F)cc1F	-18.3% (inactive)
O=C(c1ccc(N2CCCC2=O)cc1)N1CCN(c2ccc(C(F)(F)F)cc2[N+](=O)[O-])CC1	-85.8% (active)
O=C(Cn1cc(C(=O)c2cccs2)c2ccccc21)NCc1cccs1	-5.26% (inactive)
COc1ccc(NC(=O)CCNS(=O)(=O)c2ccc3c(c2)CCCC(=O)N3)cc1Cl	-20.5% (inactive)
CC(C)CCN(C(=O)Nc1ccc(Cl)c(Cl)c1)C(C)c1cccs1 (configuration not stated)	15.6% (inactive)
COc1cc2c(cc1OC)C(c1ccccc1Br)NC(=O)C2 (configuration not stated)	-67.4% (active)
Cc1ccc(-c2nc(SCc3ccc(Br)cc3)n3[nH]c(=O)cc3n2)cc1	81.8% (inactive)
COCC(C)NS(=O)(=O)c1ccc(N2CCCCS2(=O)=O)cc1 (configuration not stated)	-11.3% (inactive)
COc1ccc(S(=O)(=O)n2nc(C)c(S(=O)(=O)N3CCCCCC3)c2C)cc1	-17.6% (inactive)
COc1cccc(N2CCN(C(=O)CCCCCn3c(=O)[nH]c4ccccc4c3=O)CC2)c1	-7.41% (inactive)
COc1ccc(NC(=O)c2ccc3nc(CCc4ccccc4)oc3c2)c(OC)c1	15.1% (inactive)
CCN(CC)S(=O)(=O)c1cc([N+](=O)[O-])ccc1N=Nc1c(O)n(C)c2ccccc12	-37.9% (inactive)
CCc1c(C)nc2c(-c3ccccc3)c(C)nn2c1Nc1ccc(NC(C)=O)cc1	-66.5% (active)
COc1ccc2c(c1)c(=O)c(C(=O)c1ccccc1)cn2CC(=O)Nc1ccc2c(c1)OCCO2	-4.48% (inactive)
C[C@H]1Cn2cnc(C(=O)N[C@H](C)c3ccccc3)c2C(=O)N1	-3.07% (inactive)
Cc1ccc(NC(=O)CN2C(=O)CC(C)Sc3ccccc32)c(C)c1 (configuration not stated)	-2.3% (inactive)
O=C(Nc1ccc(OC(F)(F)F)cc1)c1ccc2c(c1)no[n+]2[O-]	-88.8% (active)
CNC(=O)/C(=C\C=C\c1ccccc1)NC(=O)c1ccc([N+](=O)[O-])cc1	45.3% (inactive)
COc1ccc(C2=CC(c3ccccc3Cl)n3nc(-c4ccc(Cl)cc4)nc3N2)cc1 (configuration not stated)	-32.6% (inactive)
